Test results published in PubChem BioAssay AID1159580 (chemical genetic matrix, 2015).
“And” between values parts separate entries of the source, which are not always exact repeats. Equal values may be shown once. The whole screen tested about 5,500 compounds, of which about 2,000 (36%) were called active. About 18% were inconclusive and are not listed. Rule as the data show it: active = normalized growth mostly below about 0.91 (no sharp cut-off); inconclusive = no clear call, values can overlap the other calls; inactive = mostly above about 0.92. Some of the results follow.

Assay: chemical genetic growth profiling, strain panel (AID 1159580);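 also: tested at 20 µM; growth read once vehicle control cultures reached saturation at 30 °C; 1 = growth at the plate median or of vehicle wells; lower values mean less growth of the strain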
Settings: S. cerevisiae deletion strains, growth OD

Measured: normalized growth

CC[C@@H]1[C@@H](O)N2C3C[C@H]1C1C(O)[C@]4(C[C@@H]12)c1ccccc1N(C)[C@@H]34 (some centres not stated)
inactive: locus YAL013W, strain DEP1, active compounds read low 0.992 | locus YAL021C, strain ccr4, active compounds read low 1.01 | locus YAL026C, strain drs2, active compounds read low 1.04 | locus YAL030W, strain snc1, active compounds read low 1.05 | locus YBL061C, strain skt5, active compounds read low 1.04 | locus YBR009C, strain hhf1, active compounds read low 1.02 | locus YBR021W, strain FUR4, active compounds read low 0.989 | locus YBR023C, strain chs3, active compounds read low 1.05 | locus YBR171W, strain sec66, active compounds read low 1.07 | locus YBR229C, strain ROT2, active compounds read low 0.991 | locus YBR231C, strain swc5, active compounds read low 0.999 | locus YBR279W, strain paf1, active compounds read low 1.04 | locus YCL011C, strain gbp2, active compounds read low 1.02 | locus YCL016C, strain dcc1, active compounds read low 1.02 | locus YCL029C, strain bik1, active compounds read low 0.956 | locus YCL061C, strain MRC1, active compounds read low 1.04 | locus YCL069W, strain vba3, active compounds read low 1.04 | locus YCR088W, strain abp1, active compounds read low 1.04 | locus YDL005C, strain med2, active compounds read low 1.05 | locus YDL035C, strain GPR1, active compounds read low 1.01 | locus YDL040C, strain nat1, active compounds read low 1.03 | locus YDL074C, strain BRE1, active compounds read low 0.972 | locus YDL101C, strain DUN1, active compounds read low 0.984 | locus YDL134C, strain PPH21, active compounds read low 0.986 | locus YDL185W, strain tfp1, active compounds read low 0.963 | locus YDL192W, strain arf1, active compounds read low 0.984 | locus YDR001C, strain nth1, active compounds read low 1.02 | locus YDR069C, strain doa4, active compounds read low 1.04 | locus YDR101C, strain arx1, active compounds read low 0.981 | locus YDR137W, strain rgp1, active compounds read low 1.04 | locus YDR150W, strain NUM1, active compounds read low 1 | locus YDR159W, strain sac3, active compounds read low 0.974 | locus YDR162C, strain NBP2, active compounds read low 0.998 | locus YDR195W, strain ref2 1.03 | locus YDR297W, strain sur2, active compounds read low 1.03 | locus YDR318W, strain mcm21, active compounds read low 0.972 | locus YDR334W, strain swr1, active compounds read low 1.03 | locus YDR335W, strain msn5, active compounds read low 1.03 | locus YDR388W, active compounds read low 0.978 | locus YDR392W, strain spt3, active compounds read low 0.93 | locus YDR502C, strain sam2, active compounds read low 1 | locus YEL003W, strain gim4, active compounds read low 1.03 | locus YEL037C, strain rad23, active compounds read low 1.02 | locus YEL061C, strain CIN8 (second series), active compounds read low 1.04 | locus YEL061C, strain CIN8, active compounds read low 0.995 | locus YER015W, strain faa2, active compounds read low 1.02 | locus YER016W, strain bim1, active compounds read low 1.01 | locus YER110C, active compounds read low 0.977 | locus YER111C, strain swi4, active compounds read low 1.06 | locus YER155C, strain BEM2 (second series), active compounds read low 0.983 | locus YER155C, strain BEM2, active compounds read low 0.991 | locus YER167W, strain BCK2, active compounds read low 0.989 | locus YFR010W, strain ubp6, active compounds read low 1.02 | locus YGL078C, strain dbp3, active compounds read low 0.978 | locus YGL086W, strain mad1, active compounds read low 0.992 | locus YGL167C, strain pmr1, active compounds read low 1.03 | locus YGL173C, strain kem1, active compounds read low 1.02 | locus YGL227W, strain vid30, active compounds read low 1.05 | locus YGL240W, strain doc1, active compounds read low 0.979 | locus YGL248W, strain PDE1, active compounds read low 0.991 | locus YGL253W, strain hxk2, active compounds read low 1.04 | locus YGR078C, strain PAC10, active compounds read low 0.984 | locus YGR135W, strain pre9, active compounds read low 0.96 | locus YGR229C, strain SMI1, active compounds read low 1 | locus YGR252W, strain gcn5, active compounds read low 1 | locus YHR013C, strain ard1, active compounds read low 1.03 | locus YHR027C, strain rpn1, active compounds read low 1.02 | locus YHR030C, strain SLT2, active compounds read low 0.993 and 0.984 | locus YHR079C, strain IRE1 (second series), active compounds read low 0.965 | locus YHR079C, strain IRE1, active compounds read low 0.981 | locus YHR094C, strain hxt1, active compounds read low 0.983 | locus YHR129C, strain ARP1, active compounds read low 0.982 | locus YHR142W, strain chs7, active compounds read low 1.1 | locus YHR200W, strain rpn10, active compounds read low 0.981 | locus YIL066C, strain RNR3, active compounds read low 0.993 | locus YIL073C, strain SPO22, active compounds read low 0.997 | locus YIL125W, strain kgd1, active compounds read low 0.981 | locus YIR030C, strain dcg1, active compounds read low 0.984 | locus YJL092W, strain hpr5, active compounds read low 1.04 | locus YJL095W, strain BCK1 (second series), active compounds read low 1.01 | locus YJL095W, strain BCK1, active compounds read low 0.966 and 1.01 | locus YJL115W, strain asf1, active compounds read low 1.07 | locus YJL129C, strain trk1, active compounds read low 1.06 | locus YJL134W, strain LCB3, active compounds read low 0.993 | locus YJL154C, strain vps35, active compounds read low 1.03 | locus YJL164C, strain tpk1, active compounds read low 1.04 | locus YJL166W, strain qcr8, active compounds read low 1.04 | locus YJL168C, strain set2, active compounds read low 0.97 | locus YJL187C, strain SWE1 (second series), active compounds read low 0.979 | locus YJL187C, strain SWE1, active compounds read low 1.02 | locus YJR043C, strain POL32, active compounds read low 0.973 | locus YJR066W, strain TOR1, active compounds read low 0.926
